Measured values as given in article PMC4336329 (PLoS ONE, 2015).
Screen size: about 310,000 compounds; about 2,200 (0.71%) showed an effect of 50% or more. The effect is printed as a negative number. This is one part of a sample in which strong results are shown more often than they occur.

Molecular target: human ether-à-go-go-related gene (hERG) potassium channel (human, UniProt Q12809)
Assay: primary screen, population patch clamp on CHO cells stably expressing hERG; higher = less effect of the substance

Sequence of human ether-à-go-go-related gene (hERG) potassium channel (Q12809 whole entry, looked up): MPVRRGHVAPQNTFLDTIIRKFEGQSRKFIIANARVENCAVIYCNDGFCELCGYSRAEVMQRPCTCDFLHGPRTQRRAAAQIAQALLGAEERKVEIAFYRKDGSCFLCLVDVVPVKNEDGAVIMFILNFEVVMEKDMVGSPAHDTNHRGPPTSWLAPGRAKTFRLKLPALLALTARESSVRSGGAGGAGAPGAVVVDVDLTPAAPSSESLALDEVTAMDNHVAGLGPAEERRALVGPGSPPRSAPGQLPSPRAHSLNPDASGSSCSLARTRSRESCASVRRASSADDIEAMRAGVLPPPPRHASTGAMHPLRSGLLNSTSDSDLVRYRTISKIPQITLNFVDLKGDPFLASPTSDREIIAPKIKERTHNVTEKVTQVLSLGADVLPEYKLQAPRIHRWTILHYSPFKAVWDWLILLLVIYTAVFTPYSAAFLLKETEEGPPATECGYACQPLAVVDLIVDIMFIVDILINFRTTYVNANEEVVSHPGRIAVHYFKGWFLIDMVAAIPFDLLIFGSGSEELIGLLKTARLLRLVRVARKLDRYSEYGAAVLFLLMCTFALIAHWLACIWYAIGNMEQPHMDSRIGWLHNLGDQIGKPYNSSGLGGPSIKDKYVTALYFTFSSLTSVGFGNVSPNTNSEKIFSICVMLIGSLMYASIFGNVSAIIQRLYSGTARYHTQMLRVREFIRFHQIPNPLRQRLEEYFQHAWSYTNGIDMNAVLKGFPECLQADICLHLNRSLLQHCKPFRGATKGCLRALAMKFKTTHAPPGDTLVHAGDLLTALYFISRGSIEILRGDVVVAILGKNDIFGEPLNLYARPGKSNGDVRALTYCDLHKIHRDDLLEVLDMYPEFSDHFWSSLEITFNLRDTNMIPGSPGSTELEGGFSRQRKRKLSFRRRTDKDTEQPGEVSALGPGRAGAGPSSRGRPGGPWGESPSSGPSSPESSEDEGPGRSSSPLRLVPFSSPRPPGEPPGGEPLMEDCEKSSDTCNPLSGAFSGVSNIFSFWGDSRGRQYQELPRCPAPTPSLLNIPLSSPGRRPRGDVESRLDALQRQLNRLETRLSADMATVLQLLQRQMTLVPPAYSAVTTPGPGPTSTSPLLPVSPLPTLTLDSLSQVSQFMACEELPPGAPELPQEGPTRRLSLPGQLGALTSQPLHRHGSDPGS

Compound	hERG current change (%, negative = inhibition) at 1uM
CCCCOc1c(Cl)cc(C(=O)N(C)CC(=O)Nc2ccc(N3CCOCC3)cc2)cc1OCC	9.76%
CC(C)CCNC(=O)C12CN(Cc3ccccc3)CC1C(c1cccc([N+](=O)[O-])c1)=NO2 (stereo not shown)	9.69%
COc1cc2c3nnc(-c4ccc(F)cc4)c-3cn(Cc3ccc(C)cc3)c2cc1OC	13.5%
Cc1ccccc1CN1C2=NCCCN2c2ccccc21.Cl	-27.3%
COc1cc(CN2CCC(CO)(CCOc3ccccc3)CC2)cc(OC)c1OC	3.71%
CCCCCCCN1C(N(C)C)=NC[C@@H]1Cc1ccccc1	-69%
C=CCOC(=O)C1=C[C@H](c2ccc(C(F)(F)F)cc2)C[C@H](OCCCCO)O1	9.6%
Cc1cc(NC(=O)Cc2ccccc2C)no1	10.2%
COc1ccc(CN2C3CCCC2CC(NC(=O)c2cccc(F)c2)C3)cc1 (stereo not shown)	-85.9%
O=c1[nH]c(CN2CCN(S(=O)(=O)/C=C/c3ccccc3)CC2)nc2cc(Cl)ccc12	-21.4%
O=C(NCCCn1ccnc1)C(=O)c1c[nH]c2ccccc12	3.2%
CCCCC(=O)Nc1c(-c2ccc(OC)c(OC)c2)c(=O)c2ccccc2n1C	10.7%
COc1ccc(S(C)(=O)=O)cc1S(C)(=O)=O	12.3%
CC(=O)Nc1cccc(C(=O)OCc2ccc([N+](=O)[O-])cc2)c1	-13.5%
O=C(c1cccs1)N1CCN(c2nc3ccccc3s2)CC1	7.28%
O=C(CN1CCOCC1)Nc1ncc(Br)cc1Br	4.34%
CCCc1cc(=O)oc2c(C)c(OCC(=O)NCCCn3ccnc3)ccc12	-70%
CNC(=S)Nc1cc(C(F)(F)F)ccc1Cl	-4.86%
CCN1CCN(CC(=O)Nc2cc(C(F)(F)F)ccc2OCCOC)CC1.O=C(O)C(=O)O	-70.9%
Cc1ccc(C(=O)Nc2nc3ccccc3n2CCN2CCCC2)cc1	-19.5%
O=[N+]([O-])c1ccc2oc(C3CCCCC3)nc2c1	14.4%
O=C1N=C(N2CCOCC2)S/C1=C/c1ccc(-c2ccc(F)cc2)o1	9.65%
